# Assay results: PubChem BioAssay (NCATS)
# Inconclusive results are not listed. Entries that show only a call come without a potency. Active and inactive are the calls of the source. Unless noted, calls follow the shape of the dose curve; as a rule, active = well fitted curve in the direction sought with a large enough effect; inconclusive = small, poorly fitted or top-dose-only effect, or another doubt; inactive = no such curve, though single readings can be large; an effect the other way counts as inactive or inconclusive.
# Key:
# [1] = molecular target: Alpha-galactosidase A (Homo sapiens) (UniProt P06280); assay: Counterscreen for Glucocerebrosidase Inhibitors: qHTS Assay for Human alpha-Galactosidase at pH 4.5 (AID 992)
# Summary of the method: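 Read-out is 4-methylumbelliferone fluorescence (365 nm excitation, 440 nm emission) after a pH 10 NaOH/glycine stop. Reactions held 2 nM enzyme and 80 uM substrate at pH 4.5 for 20 min at room temperature.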
# [2] = Validation of Assay for Modulators of Lamin A Splicing (AID 1459; active = well fitted curve in the direction sought with a large enough effect in the signal ratio; the % refers to the signal ratio;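 also: cells exposed to compound for two days before reading; ratio rise marks activators and ratio drop marks inhibitors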)
# Summary of the method: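 Readout: ratio of GFP (500-530 nm) to RFP (575-640 nm) total object intensity by 488 nm laser-scanning cytometry after 48 hrs. Cells were HeLa S3 clones carrying lamin A-EGFP minigene plus DsRed2 viability reporter; vehicle 0.5% DMSO final.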
# [3] = molecular target: DNA repair nuclease/redox regulator APEX1 (Homo sapiens) (UniProt P27695); assay: qHTS Validation Assay for Inhibitors of the Human Apurinic/apyrimidinic Endonuclease 1 (APE1) (AID 1705;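 also: TAMRA fluorescence gain over two minutes as APE1 cuts a quenched THF abasic duplex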)
# Summary of the method: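 Read-out: TAMRA fluorescence (525 nm ex, 598 nm em) from cleavage of a quenched THF abasic-site duplex, 50 nM final; activity taken as intensity change between third and first of three reads 60 s apart.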
# [4] = Counterscreen for APE1 Inhibitors: Fluorescent Dye Displacement Validation Assay (AID 1707)
# Summary of the method: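 ThO 250 nM + dsDNA 50 nM (THF abasic site, 5'-TAMRA), Tris-HCl pH7.5/50mM NaCl/2 mM MgCl2/0.01% Tween-20; compounds pin-transferred; ex 480/em 540 nm endpoint. Neutral = no compound; no-DNA ThO wells = negative control.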
# [5] = molecular target: Endonuclease 4 (Escherichia coli (strain K12)) (UniProt P0A6C1); assay: Counterscreen for APE1 Inhibitors: qHTS Validation Assay for Inhibitors of Endonuclease IV (AID 1708)
# Summary of the method: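 2 nM enzyme was preincubated with compounds for 15 min at room temperature in 50 mM Tris-HCl pH 7.5, 50 mM NaCl, 2 mM MgCl2, 1 mM DTT, 0.01% Tween-20. 50 nM THF-abasic TAMRA/BHQ-2 duplex substrate started the reaction.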
# [6] = qHTS for differential inhibitors of proliferation of Plasmodium falciparum line 7G8 (AID 1815);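 also: parasite growth measured after three days of incubation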; also: potency is read from the fitted curve at half-maximal effect
# [7] = qHTS for differential inhibitors of proliferation of Plasmodium falciparum line GB4 (AID 1816); settings: Potency: Plasmodium falciparum GB4 proliferation inhibition;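 also: parasite growth measured after 72 h incubation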; also: potency is read from the fitted curve at half-maximal effect
# [8] = qHTS for differential inhibitors of proliferation of Plasmodium falciparum line W2 (AID 1883); settings: Potency: Plasmodium falciparum W2 proliferation inhibition;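 also: parasites grown with compound for 72 h before lysis and staining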; also: potency is read from the fitted curve at half-maximal effect
# [9] = qHTS for differential inhibitors of proliferation of Plasmodium falciparum line 3D7 (AID 1876); also: potency is read from the fitted curve at half-maximal effect
# [10] = qHTS for differential inhibitors of proliferation of Plasmodium falciparum line D10 (AID 1877);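 also: parasites grown with compound for 72 h before DNA staining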; also: potency is read from the fitted curve at half-maximal effect
# [11] = qHTS for differential inhibitors of proliferation of Plasmodium falciparum line Dd2 (AID 1882); settings: Potency: Plasmodium falciparum Dd2 proliferation inhibition; also: nearly all actives have a fitted effect of over 65% in size; also: potency is read from the fitted curve at half-maximal effect;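 as to activity change, negative = inhibition: compound exposure of 72 h on infected erythrocytes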
# Summary of the method: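 SYBR Green I DNA fluorescence read-out, ex 485/em 535 nm. Signals were normalized to 0.29 uM artemisinin and DMSO wells, then corrected using vehicle-only plates flanking each stack. Parasite growth ran 72 h in erythrocytes before lysis.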
# [12] = molecular target: Alpha-galactosidase (Coffea arabica) (UniProt Q42656); assay: Counterscreen for Glucocerebrosidase Inhibitors: qHTS Assay for Coffee Bean alpha-Galactosidase at pH 5.9 (AID 998)
# Summary of the method: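 Green coffee bean enzyme (2 nM final) was incubated with compounds (0.7 nM–77 uM) and 4-methylumbelliferyl alpha-D-galactopyranoside (80 uM) in citrate buffer pH 5.9, 20 min at room temperature. High-pH stop; fluorescence 365/440 nm; AC50 from Hill fits.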
# [13] = qHTS for differential inhibitors of proliferation of Plasmodium falciparum line HB3 (AID 1886); settings: Potency: Plasmodium falciparum HB3 proliferation inhibition;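 also: parasites grown with compound for 72 h before SYBR Green readout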; also: potency is read from the fitted curve at half-maximal effect
# [14] = molecular target: alpha-glucosidase (Oryza sativa, rice) (UniProt Q653V4); assay: Counterscreen for Glucocerebrosidase Inhibitors: qHTS Assay for Rice alpha-Glucosidase at pH 5.0 (AID 997)
# Summary of the method: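 Rice alpha-glucosidase (4 nM final) with 400 uM 4-methylumbelliferyl-alpha-D-glucopyranoside in citrate buffer pH 5.0, 20 min at room temperature, stopped at pH 10; fluorescence 365/440 nm, compounds 0.7 nM–77 uM, AC50 from Hill fits.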
# [15] = qHTS Assay for Modulators of Human Peripheral Myelin Protein 22 (PMP22) Expression/Activity (AID 1967; active = well fitted curve in the direction sought with a large enough effect in the signal ratio; the % refers to the signal ratio)
# Summary of the method: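 Mouse MSC80 Schwann line, Pmp22 promoter–CBG68 reporter, EF-alpha–CBR internal control. 24h compound exposure, 37 °C/5% CO2, DMEM + 10% FBS. Readout: corrected green/red luminescence ratio, normalized to untreated cells; concentration-response curves fitted and classified.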
# [16] = qHTS Assay for Lipid Storage Modulators (AID 1519; calls by dose curve); settings: Drosophila S3 cells, BODIPY lipid droplet/cell ratio, laser cytometry, cells loaded with oleic acid
# Summary of the method: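 Cells seeded at 5,000 per well were treated with compounds over a concentration series and loaded with oleic acid (400 uM, as added). Lipid droplet fluorescence (488 nm excitation, 500-530 nm channel) was read by laser-scanning cytometry and normalized to 20 uM Triacsin C.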
# [17] = measured here: cell count channel max response
# [18] = measured here: lipid channel max response
# Sequence of DNA repair nuclease/redox regulator APEX1 (Homo sapiens) (P27695 whole entry, looked up): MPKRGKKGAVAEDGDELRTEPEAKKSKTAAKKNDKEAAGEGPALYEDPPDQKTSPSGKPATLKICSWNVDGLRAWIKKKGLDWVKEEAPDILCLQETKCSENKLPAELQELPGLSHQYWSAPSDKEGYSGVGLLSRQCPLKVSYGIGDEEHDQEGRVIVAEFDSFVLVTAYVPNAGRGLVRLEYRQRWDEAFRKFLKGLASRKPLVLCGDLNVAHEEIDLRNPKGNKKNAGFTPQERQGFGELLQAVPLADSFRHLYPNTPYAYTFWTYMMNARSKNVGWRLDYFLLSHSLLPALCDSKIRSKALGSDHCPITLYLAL
# Sequence of Alpha-galactosidase (Coffea arabica) (Q42656 whole entry, looked up): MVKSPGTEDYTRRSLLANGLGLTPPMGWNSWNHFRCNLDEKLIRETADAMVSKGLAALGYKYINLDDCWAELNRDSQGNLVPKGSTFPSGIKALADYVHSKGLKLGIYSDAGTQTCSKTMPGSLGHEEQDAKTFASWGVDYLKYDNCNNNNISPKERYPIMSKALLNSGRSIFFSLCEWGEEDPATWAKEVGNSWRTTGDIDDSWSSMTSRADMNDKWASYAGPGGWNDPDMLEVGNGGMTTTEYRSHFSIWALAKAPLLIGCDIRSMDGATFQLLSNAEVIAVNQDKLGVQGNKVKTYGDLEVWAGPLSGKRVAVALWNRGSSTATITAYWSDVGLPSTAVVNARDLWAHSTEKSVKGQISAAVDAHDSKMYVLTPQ
# Sequence of Alpha-galactosidase A (Homo sapiens) (P06280 whole entry, looked up): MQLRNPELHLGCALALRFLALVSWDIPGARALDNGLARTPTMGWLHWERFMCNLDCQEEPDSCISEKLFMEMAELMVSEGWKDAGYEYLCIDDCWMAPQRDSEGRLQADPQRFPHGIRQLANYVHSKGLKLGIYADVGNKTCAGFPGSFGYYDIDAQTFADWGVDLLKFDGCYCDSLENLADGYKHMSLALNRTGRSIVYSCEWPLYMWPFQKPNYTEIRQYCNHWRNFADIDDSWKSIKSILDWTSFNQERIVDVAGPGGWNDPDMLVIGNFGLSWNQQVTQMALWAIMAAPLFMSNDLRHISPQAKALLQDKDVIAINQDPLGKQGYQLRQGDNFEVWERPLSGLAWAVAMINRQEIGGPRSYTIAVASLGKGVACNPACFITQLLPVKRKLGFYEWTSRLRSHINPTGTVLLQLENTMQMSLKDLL
SMILES,outcome [1],outcome [2],Potency [3],Potency [4],Potency [5],Potency [6],Potency [7],Potency [8],Potency [9],Potency [10],Potency [11],outcome [12],Potency [13],outcome [14],outcome [15],"activity change, negative = inhibition ([16]; at 57.5 µM (top of the series))","max response [16, 17]","max response [16, 18]","activity change, negative = inhibition ([16]; at 25.7 µM (top of the series))"
O=c1c2ccccc2[se]n1-c1ccccc1,inactive,inactive,inactive,inactive,inactive,14.1 µM (active),14.1 µM (active),17.8 µM (active),–,–,–,–,–,–,–,–,–,–,–
Oc1ccc2c3c1O[C@H]1c4[nH]c5ccccc5c4C[C@@]4(O)C(C2)N(CC2CC2)CCC314 (some centres undefined),–,inactive,inactive,inactive,inactive,8.91 µM (active),8.91 µM (active),6.31 µM (active),10 µM (active),12.6 µM (active),8.91 µM (active),–,–,–,–,–,–,–,–
CCCN(CCC)[C@H]1CCc2c(F)ccc(O)c2C1,inactive,inactive,–,inactive,inactive,1 µM (active),0.501 µM (active),0.447 µM (active),2 µM (active),2.24 µM (active),1.26 µM (active),inactive,1.41 µM (active),–,–,–,–,–,–
COc1ccc2[nH]cc(CCN)c2c1,inactive,inactive,–,inactive,inactive,inactive,inactive,inactive,inactive,inactive,inactive,inactive,inactive,–,–,–,–,–,–
CNC(=O)OCC[N+](C)(C)C,inactive,inactive,–,inactive,inactive,inactive,inactive,inactive,inactive,–,inactive,inactive,inactive,inactive,–,–,–,–,–
CC(N)[C@H](O)c1ccc(O)c(O)c1 (some centres undefined),–,inactive,–,inactive,inactive,inactive,inactive,–,inactive,inactive,inactive,–,inactive,–,inactive,–,–,–,–
NCCc1ccc(S(=O)(=O)F)cc1,inactive,inactive,–,inactive,inactive,inactive,inactive,–,inactive,inactive,inactive,inactive,inactive,–,inactive,–,–,–,–
CC1(C(=O)O)C2CCC(O2)C1(C)C(=O)O (centres undefined),–,–,–,inactive,inactive,3.55 µM (active),3.16 µM (active),1.12 µM (active),2.24 µM (active),1.58 µM (active),5.01 µM (active),–,2.24 µM (active),–,–,–,–,–,–
C=CCN1CC[C@]23c4c5ccc(O)c4O[C@@H]2/C(=N/N=C2\CC[C@@]4(O)C6Cc7ccc(O)c8c7[C@@]4(CCN6CC=C)[C@@H]2O8)CC[C@@]3(O)C1C5,–,–,inactive,inactive,inactive,2.51 µM (active),3.16 µM (active),2.51 µM (active),2.24 µM (active),2.82 µM (active),8.91 µM (active),–,2.82 µM (active),–,–,–,–,–,–
NC(=O)CI,inactive,–,inactive,inactive,inactive,inactive,inactive,inactive,inactive,inactive,inactive,–,inactive,–,–,–,–,–,–
C=CCC1(C(C)CCC)C(=O)N=C(S)NC1=O (centres undefined),–,–,–,–,–,–,–,–,–,–,–,–,–,–,–,5.57% (inactive),14.6%,20.4%,–
CN1C2CCC1CC(OC(c1ccccc1)c1ccc(Cl)cc1)C2 (centres undefined),–,–,inactive,inactive,–,2.24 µM (active),2.24 µM (active),1.12 µM (active),2.24 µM (active),7.94 µM (active),8.91 µM (active),–,2.24 µM (active),–,–,0.923% (inactive),-27.9%,-25.4%,–
NC(CCCCCP(=O)(O)O)C(=O)O (centres undefined),–,–,–,inactive,inactive,inactive,inactive,inactive,inactive,inactive,inactive,–,inactive,–,inactive,0.489% (inactive),-0.44%,-0.15%,–
O=[N+]([O-])c1ccc2nc(N3CCNCC3)ccc2c1,inactive,–,inactive,inactive,inactive,8.91 µM (active),12.6 µM (active),7.94 µM (active),10 µM (active),12.6 µM (active),–,inactive,12.6 µM (active),–,–,0.42% (inactive),28.4%,27.7%,–
CCC(=O)O[C@@](Cc1ccccc1)(c1ccccc1)[C@@H](C)CN(C)C,–,–,–,–,–,–,–,–,–,–,–,–,–,–,–,–,-5.05%,-7.97%,-2.5% (inactive)
O=P(O)(O)C(Cl)(Cl)P(=O)(O)O,inactive,inactive,–,inactive,–,inactive,inactive,inactive,inactive,inactive,inactive,inactive,inactive,inactive,inactive,–,–,–,–
C=CCN1CCC23c4c5ccc(O)c4O[C@H]2C(=O)CC[C@@]3(O)C1C5 (some centres undefined),–,–,inactive,inactive,inactive,inactive,inactive,–,inactive,inactive,inactive,–,inactive,–,–,–,–,–,–
C[N+]1(C)CCC(OC(=O)C(c2ccccc2)c2ccccc2)CC1,–,–,inactive,inactive,inactive,8.91 µM (active),12.6 µM (active),3.98 µM (active),3.16 µM (active),7.08 µM (active),–,inactive,7.94 µM (active),–,–,–,–,–,–
CCCC(C)C1(CC)C(=O)NC(=O)NC1=O (centres undefined),–,–,–,–,–,–,–,–,–,–,–,–,–,–,–,5.49% (inactive),-11.5%,-3.32%,–
C[C@H](N)CN1CCc2ccc(Br)cc21,inactive,–,–,inactive,–,8.91 µM (active),1.26 µM (active),2.24 µM (active),8.91 µM (active),–,8.91 µM (active),inactive,11.2 µM (active),–,–,0.866% (inactive),-15.5%,-16.4%,–
CCCCCCC(C)(C)c1ccc([C@@H]2C[C@H](O)CC[C@H]2CCCO)c(O)c1,–,–,–,inactive,–,1.78 µM (active),2.24 µM (active),2.24 µM (active),5.01 µM (active),7.94 µM (active),4.47 µM (active),–,2.82 µM (active),–,–,-5.44% (inactive),8.54%,2.73%,–
